Records with an inconclusive call do not appear. The source made the active and inactive calls. The calls were made as follows: active = hit-call score of the fitted dose curve at least 0.9, where 1 is the maximum; inconclusive = response in the unintended direction; inactive = score below 0.9. Where a SMILES comes first, the peptide text is derived from it. [ ]: non-standard residue; d: D form. Orn = NCCC[C@H](N)C(=O)O
Experiments:
[1] = TOX21_p53_BLA_p2_viability: Viability Assessment in the Tox21 HCT-116 p53 Agonism Beta-lactamase Assay, Phase 2 (AID 2283591);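 also: compound exposure lasted 16 h at 37 °C; actives lower the ATP signal meaning cytotoxicity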
Summary of the method: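 HCT116 p53-bla cells, 4000/well, dosed after 5 h plating (217-fold dilution of DMSO stocks) and incubated 16 h at 37C. Viability taken as cellular ATP by CellTiter-Glo luminescence after 30 min RT; signal loss marks cytotoxicity.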

[2] = target: Cellular tumor antigen p53 (Homo sapiens) (UniProt P04637); assay: TOX21_p53_BLA_p2_ratio: Tox21 HCT-116 p53 Agonism Beta-lactamase Assay, Ratio, Phase 2 (AID 2283592)
Summary of the method: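 In this cell-based reporter format, HCT116 cells were dosed with chemicals delivered from DMSO by 217-fold dilution and incubated 16 h at 37C. Emission at 460 and 530 nm after 2 h CCF4-AM loading provided the ratio, fitted upward versus DMSO.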

[3] = TOX21_p53_BLA_p3_viability: Viability Assessment in the Tox21 HCT-116 p53 Agonism Beta-lactamase Assay, Phase 3 (AID 2283593);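 also: cells exposed to compound for 16 h before reading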
Summary of the method: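 HCT116 cells, 4000/well, dosed 5 h after plating by pin transfer (217-fold dilution from DMSO stock) and incubated 16 h at 37C, 5% CO2. Viability read as ATP luminescence with CellTiter-Glo after 30 min at room temperature.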

[4] = target: Cellular tumor antigen p53 (Homo sapiens) (UniProt P04637); assay: TOX21_p53_BLA_p3_ratio: Tox21 HCT-116 p53 Agonism Beta-lactamase Assay, Ratio, Phase 3 (AID 2283596)
Summary of the method: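 HCT116 p53-bla cells (4000/well) given compound in DMSO (217-fold dilution) after 5 h, incubated 16 h at 37C. CCF4-AM substrate 2 h at room temperature; 460/530 nm emission ratio, gain fitted against DMSO.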

[5] = TOX21_p53_BLA_p4_viability: Viability Assessment in the Tox21 HCT-116 p53 Agonism Beta-lactamase Assay, Phase 4 (AID 2283597);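 also: hits lower the luminescence signal meaning cytotoxicity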
Summary of the method: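 We seeded HCT116 p53 reporter cells at 4000/well and waited 5 h. We then added compounds in DMSO at a 217-fold dilution and incubated for 16 h. Viability was read as CellTiter-Glo luminescence after 30 min at RT.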

[6] = target: Cellular tumor antigen p53 (Homo sapiens) (UniProt P04637); assay: TOX21_p53_BLA_p5_ratio: Tox21 HCT-116 p53 Agonism Beta-lactamase Assay, Ratio, Phase 5 (AID 2283599)
Summary of the method: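 HCT-116 p53-bla cells (4000/well) plated 5 h, dosed with compound (217-fold DMSO dilution) for 16 h at 37 C; CCF4-AM substrate 2 h at room temperature. Activity is the 460/530 nm emission ratio (405 nm excitation), fitted in gain-of-signal direction versus DMSO.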

[7] = TOX21_p53_BLA_p5_viability: Viability Assessment in the Tox21 HCT-116 p53 Agonism Beta-lactamase Assay, Phase 5 (AID 2283600)
Summary of the method: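 Compounds, pinned from DMSO at 217-fold dilution, were left on the cells for 16 h. The viability endpoint was ATP content measured by CellTiter-Glo luminescence, where falling signal reflects cytotoxicity.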

[8] = target: Cellular tumor antigen p53 (Homo sapiens) (UniProt P04637); assay: TOX21_p53_BLA_p4_ratio: Tox21 HCT-116 p53 Agonism Beta-lactamase Assay, Ratio, Phase 4 (AID 2283601)
Summary of the method: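 HCT-116 p53 beta-lactamase reporter cells (4000/well) preincubated 5 h, then compound (217-fold dilution of DMSO stock) for 16 h at 37C. CCF4-AM substrate added 2 h at room temperature; 460/530 nm emission ratio fitted upward versus DMSO.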

Measured: AC50

Cellular tumor antigen p53 (Homo sapiens), sequence (P04637 whole entry, looked up): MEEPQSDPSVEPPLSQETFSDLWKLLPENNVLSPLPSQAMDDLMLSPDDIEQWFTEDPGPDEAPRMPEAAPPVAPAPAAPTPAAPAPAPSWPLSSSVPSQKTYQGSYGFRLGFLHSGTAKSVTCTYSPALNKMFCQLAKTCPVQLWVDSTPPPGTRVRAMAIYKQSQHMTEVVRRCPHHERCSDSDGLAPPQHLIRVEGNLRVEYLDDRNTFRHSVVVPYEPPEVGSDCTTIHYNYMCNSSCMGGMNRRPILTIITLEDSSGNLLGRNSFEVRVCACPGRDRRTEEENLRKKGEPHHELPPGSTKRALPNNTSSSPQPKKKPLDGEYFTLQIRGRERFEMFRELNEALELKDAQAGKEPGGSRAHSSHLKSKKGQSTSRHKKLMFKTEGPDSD

CC(C)C[C@@H]1NC(=O)[C@H](CCCN)NC(=O)[C@H](C(C)C)NC(=O)[C@@H]2CCCN2C(=O)[C@@H](Cc2ccccc2)NC(=O)[C@H](CC(C)C)NC(=O)[C@H](CCCN)NC(=O)[C@H](C(C)C)NC(=O)[C@@H]2CCCN2C(=O)[C@@H](Cc2ccccc2)NC1=O (cyclo(V[Orn]L[dF]PV[Orn]L[dF]P))
active: [1] 8.09 µM | [3] 5.88 µM | [5] 5.84 µM | [7] 4.51 µM | [8] 2.35 µM
inactive: [2] | [4] | [6]

O=C1C(c2[nH]c3ccccc3c2O)=Nc2ccccc21
inactive: all assays above

Cc1c(Cl)cccc1Nc1ncccc1C(=O)O
inactive: all assays above

O=C1C(=O)c2ccccc2C(O)=C1C1CCC(c2ccc(Cl)cc2)CC1 (stereo not drawn)
active: [2] 10.3 µM | [4] 1.61 µM | [6] 10.3 µM
inactive: all other assays above

CCCCCCCC[P+](CCCCCCCC)(CCCCCCCC)CCCCCCCC
active: [1] 15.8 µM | [2] 29.2 µM | [3] 13.3 µM | [4] 13.4 µM | [5] 21.6 µM | [6] 13.2 µM | [7] 13.6 µM | [8] 31.7 µM

O=C(Nc1ncc([N+](=O)[O-])s1)c1cccs1
active: [2] 25 µM | [3] 8.44 µM | [5] 13.4 µM
inactive: all other assays above

c1ccc(-c2ccc(C(c3ccccc3)n3ccnc3)cc2)cc1 (stereo not drawn)
active: [2] 35.9 µM | [4] 39.5 µM | [5] 38.2 µM | [6] 36.5 µM | [8] 34.1 µM
inactive: [1] | [3] | [7]

c1cc(OCC2CO2)cc(OCC2CO2)c1 (stereo not drawn)
inactive: [1] | [5] | [7]
active: [2] 14.3 µM | [3] 70.3 µM | [4] 20.4 µM | [6] 14.3 µM | [8] 63.2 µM

Nc1cnn([C@@H]2O[C@H](CO)[C@@H](O)[C@H]2O)c(=O)n1
active: [2] 3.04 µM | [4] 2.28 µM | [6] 6.26 µM | [8] 1.34 µM
inactive: all other assays above

C=CCNC1=C2C[C@@H](C)C[C@H](OC)[C@H](O)[C@@H](C)/C=C(\C)[C@H](OC(N)=O)[C@@H](OC)/C=C\C=C(/C)C(=O)NC(=CC1=O)C2=O
active: [2] 0.189 µM | [4] 0.19 µM | [6] 0.183 µM | [8] 0.147 µM
inactive: all other assays above

O=S(=O)(O)CC(S)CS (stereo not drawn)
inactive: all assays above

CO[C@H]1C[C@H](O[C@H]2[C@H](C)O[C@@H](O[C@@H]3/C(C)=C/C[C@@H]4C[C@@H](C[C@]5(C=C[C@H](C)[C@@H](C6CCCCC6)O5)O4)OC(=O)[C@@H]4C=C(C)[C@@H](O)[C@H]5OC/C(=C\C=C\[C@@H]3C)[C@]54O)C[C@@H]2OC)O[C@@H](C)[C@@H]1O
active: [1] 5.93 µM | [3] 9.45 µM | [4] 15.8 µM | [5] 5.07 µM | [6] 7.81 µM | [7] 6.84 µM
inactive: [2] | [8]

CN1CCN(c2cc3c(nn2)Oc2ccccc2N3C)CC1
inactive: all assays above

CCc1oc2ccccc2c1C(=O)c1cc(I)c(O)c(I)c1
active: [1] 23 µM | [2] 7.59 µM | [3] 26.1 µM | [4] 20.8 µM | [5] 11 µM | [7] 24.1 µM | [8] 6.73 µM
inactive: [6]

CCOC(=O)Nc1ccc(NCc2ccc(F)cc2)nc1N
inactive: all assays above

CCO[Si](CCCCl)(OCC)OCC
active: [2] 87.7 µM | [4] 86.2 µM
inactive: all other assays above

CCCCCCCCCCCC[n+]1ccc2ccccc2c1
active: [1] 33.6 µM | [2] 11 µM | [3] 35.9 µM | [4] 15 µM | [5] 23 µM | [6] 28.5 µM | [7] 33.4 µM | [8] 21.8 µM

S=C1NC=NC2N=CNC12 (stereo not drawn)
inactive: [7]
active: [1] 2.15 µM | [2] 7.37 µM | [3] 2.33 µM | [4] 7.71 µM | [5] 2.3 µM | [6] 6.33 µM | [8] 8.02 µM

COc1cccc2c1[C@@H]1CN(CCCCn3c(=O)[nH]c4c(sc5ncc(-c6ccccc6)nc54)c3=O)C[C@@H]1CO2
active: [1] 39.8 µM | [5] 43.3 µM
inactive: all other assays above

CCCCCCCCCCCCCCCCCCNC(=O)OC1CCN(C(=O)OC[C@H](COC(=O)N(Cc2cccc[n+]2CC)C(=O)c2ccccc2OC)OC)CC1
active: [5] 30.2 µM | [6] 35.7 µM | [8] 38.4 µM
inactive: all other assays above

CCCC(CCC)C(=O)OC1C[C@H]2CC[C@@H](C1)[N+]2(C)C (stereo partly drawn)
inactive: all assays above

— PubChem BioAssay (EPA / NIEHS)
